# Active and inactive are the calls of the source.
# Tests used:
# Albumin (Bos taurus) = Albumin (Bos taurus) (UniProt P02769); assay: compounds binding labelled BSA control protein – biochemical, small-molecule microarray, Alexa647 label, 635/667 nm fluorescence, artefact control for SMM control protein annotation, profiling panel (AID 1118); conditions: BSA-A647 binding, fluorescence 635 nm, higher = more signal;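 further: score merges 667 nm emission intensity and signal-to-noise per printed compound spot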
# [1] = probe aXIP binding to arrayed compounds – biochemical, NeuroSMM set, 635/667 nm fluorescence, primary screen (AID 1119); conditions: small-molecule microarray, higher = more signal, called active from +8 up or from −8 down;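 further: probe is the protein aXip251-270 applied at 1 µg/mL to compound-printed slides; binding of probe to printed compounds measured as 667 nm fluorescence plus signal to noise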
# [2] = probe aNOTCH3 binding on compound microarray – biochemical, small-molecule microarray, 635/667 nm fluorescence, primary screen (AID 1120); conditions: higher = more signal;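 further: probe is a biotin-tagged antibody raised against NOTCH3 rather than NOTCH3 protein; score merges spot fluorescence near 667 nm with spot signal to noise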
# [3] = probe aNOTCH2 binding on compound microarray – biochemical, small-molecule microarray, 635/667 nm fluorescence, primary screen (AID 1121); conditions: higher = more signal;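 further: score merges feature fluorescence read at 667 nm with its signal to noise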
# [4] = target: Carbonic anhydrase 2 (Homo sapiens) (UniProt P00918); assay: compounds binding carbonic anhydrase 2 – biochemical, small-molecule microarray, Alexa647-labelled CAII, profiling panel (AID 1122); conditions: CAII-A647 binding fluorescence, higher = more signal
# [5] = COS7 lysate on small-molecule microarray, probe aHis, 635 nm (AID 1123); conditions: COS7 cell lysate, fluorescence, higher = more signal;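 further: z-score combines 667nm fluorescence intensity with signal-to-noise per printed compound spot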
# [6] = probe aLAP1 signal on lysate-treated microarray – cell lysate, small-molecule microarray, COS7 lysate, primary screen (AID 1124); conditions: probe aLAP1, fluorescence, higher = more signal;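 further: lysate comes from COS7 cells expressing LAP1 and is applied at 0.3 µg/mL; score merges spot fluorescence near 667 nm with signal-to-noise over triplicate slides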
# Sam68 (KHDRBS1) = assay: compounds binding KHDRBS1 protein – biochemical, small-molecule microarray, 635 nm fluorescence, primary screen (AID 1125); conditions: higher = more signal;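 further: score merges 667 nm channel intensity with signal to noise over triplicate slides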
# [7] = tested on: Chordin-like protein 2 (CHRDL2); assay: compounds binding chordin-like 2 – biochemical, small-molecule microarray, 635 nm fluorescence, primary screen (AID 1126); conditions: fluorescence 635 nm, higher = more signal;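 further: printed compound slides probed with Chrdl2 protein at 4 µg/mL for 1 h at 4 C; score merges 667 nm emission intensity with signal to noise over three replicate slides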
# [8] = target: Concanavalin-A (Canavalia ensiformis) (UniProt P02866); assay: compounds binding concanavalin A lectin – biochemical, small-molecule microarray, Alexa647 label, 635 nm, artefact control for SMM control protein annotation, primary screen (AID 1127); conditions: ConA-A647 binding fluorescence, higher = more signal;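 further: z combines 667 nm emission intensity with signal-to-noise across three replicate slides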
# [9] = compounds binding Alexa647 anti-His antibody – biochemical, small-molecule microarray, 635 nm fluorescence, artefact control for SMM control protein annotation, primary screen (AID 1128); conditions: higher = more signal;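 further: score merges feature fluorescence with signal-to-noise for each printed compound spot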
# [10] = tested on: Human papillomavirus type 1a E7 protein (residues 1-88); assay: HPV1a E7 small-molecule binders, primary screen, biochemical, small-molecule microarray, residues 1-88, 635 nm (AID 1129); conditions: small-molecule microarray binding, fluorescence 635 nm; higher = more signal
# [11] = target: Focal adhesion kinase 1 (Homo sapiens) (UniProt Q05397); assay: PTK2 protein binding on printed compound slides – biochemical, small-molecule microarray, 635/667 nm fluorescence, BSA, DTT, primary screen (AID 1130); conditions: 635 nm fluorescence, higher = more signal;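 further: composite of spot emission at 667 nm and signal to noise over triplicate slides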
# [12] = tested on: Fibrinogen (Alexa647-labelled); assay: Alexa647-fibrinogen binding to printed small molecules – biochemical, small-molecule microarray, 635/667 nm fluorescence, artefact control for SMM control-protein annotation, profiling panel (AID 1131); conditions: fibrinogen-A647 binding fluorescence, higher = more signal;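 further: z-score merges 667 nm fluorescence with per-spot signal-to-noise over triplicate slides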
# [13] = target: Follistatin (Homo sapiens) (UniProt P19883); assay: FST protein binding to printed compounds – biochemical, small-molecule microarray, 635/667 nm fluorescence, primary screen (AID 1132); conditions: 635 nm fluorescence, higher = more signal
# [14] = target: Fibroblast growth factor 2 (Homo sapiens) (UniProt P09038); assay: basic fibroblast growth factor binding to printed compounds – biochemical, small-molecule microarray, 635/667 nm fluorescence, primary screen (AID 1133); conditions: FGF2, fluorescence 635/667, higher = more signal
# [15] = JC-1 mitochondrial potential readout, lung cancer cells – cell-based, A549, JC-1 fluorescence, basal, 24 h, 100 nL, profiling panel (AID 1138); conditions: higher = more signal;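 further: A549 lung adenocarcinoma cells under basal conditions with no added stimulus; test concentration not given here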
# Lefty1 = Lefty1 protein binding to printed compounds – biochemical, small-molecule microarray, 635/667 nm fluorescence, primary screen (AID 1139); conditions: fluorescence 635/667, higher = more signal
# [16] = tested on: wheat germ agglutinin (Triticum aestivum), Alexa647-labelled; assay: Alexa647-WGA lectin binding to printed small molecules – biochemical, small-molecule microarray, 635/667 nm fluorescence, artefact control for SMM control-protein annotation, profiling panel (AID 1140); conditions: WGA-A647 binding, 635 nm fluorescence, higher = more signal;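 further: score merges 667 nm feature emission with signal to noise over triplicate slides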
# [17] = target: Luciferin 4-monooxygenase (Photinus pyralis) (UniProt P08659); assay: inhibition of purified Photinus pyralis luciferase – biochemical, luminescence, purified enzyme, 2006 set, primary screen (AID 1141); conditions: purified firefly luciferase, SteadyGlo luminescence, 30 min; higher = more signal, called active from +8 up or from −8 down;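 further: cell-free assay with purified firefly luciferase at 100 ng per well in PBS; test concentration not given here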
# Chain of Luciferin 4-monooxygenase (Photinus pyralis) (P08659 whole entry, looked up): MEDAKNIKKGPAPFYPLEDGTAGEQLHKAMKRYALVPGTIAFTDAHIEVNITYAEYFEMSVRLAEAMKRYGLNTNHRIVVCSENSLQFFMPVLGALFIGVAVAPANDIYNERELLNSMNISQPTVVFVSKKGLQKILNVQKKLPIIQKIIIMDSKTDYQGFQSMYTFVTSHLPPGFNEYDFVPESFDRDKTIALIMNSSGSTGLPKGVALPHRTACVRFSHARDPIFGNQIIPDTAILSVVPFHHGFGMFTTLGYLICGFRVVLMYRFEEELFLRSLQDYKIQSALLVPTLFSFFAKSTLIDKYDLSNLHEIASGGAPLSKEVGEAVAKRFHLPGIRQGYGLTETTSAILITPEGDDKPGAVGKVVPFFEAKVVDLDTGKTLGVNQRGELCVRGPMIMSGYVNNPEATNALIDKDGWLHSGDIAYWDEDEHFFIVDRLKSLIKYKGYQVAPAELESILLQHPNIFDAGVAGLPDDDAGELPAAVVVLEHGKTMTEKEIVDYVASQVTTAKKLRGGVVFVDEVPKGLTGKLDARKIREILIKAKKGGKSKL
# Chain of Follistatin (Homo sapiens) (P19883 whole entry, looked up): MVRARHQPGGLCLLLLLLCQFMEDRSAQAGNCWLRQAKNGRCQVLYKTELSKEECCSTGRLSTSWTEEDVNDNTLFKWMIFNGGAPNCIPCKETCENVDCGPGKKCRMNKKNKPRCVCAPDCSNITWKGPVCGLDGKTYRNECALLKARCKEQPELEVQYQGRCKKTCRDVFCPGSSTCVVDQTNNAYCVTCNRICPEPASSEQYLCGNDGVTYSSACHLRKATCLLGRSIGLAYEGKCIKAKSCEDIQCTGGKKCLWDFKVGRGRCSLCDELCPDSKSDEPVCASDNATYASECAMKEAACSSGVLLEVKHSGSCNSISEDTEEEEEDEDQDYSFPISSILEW
# Chain of Albumin (Bos taurus) (P02769 whole entry, looked up): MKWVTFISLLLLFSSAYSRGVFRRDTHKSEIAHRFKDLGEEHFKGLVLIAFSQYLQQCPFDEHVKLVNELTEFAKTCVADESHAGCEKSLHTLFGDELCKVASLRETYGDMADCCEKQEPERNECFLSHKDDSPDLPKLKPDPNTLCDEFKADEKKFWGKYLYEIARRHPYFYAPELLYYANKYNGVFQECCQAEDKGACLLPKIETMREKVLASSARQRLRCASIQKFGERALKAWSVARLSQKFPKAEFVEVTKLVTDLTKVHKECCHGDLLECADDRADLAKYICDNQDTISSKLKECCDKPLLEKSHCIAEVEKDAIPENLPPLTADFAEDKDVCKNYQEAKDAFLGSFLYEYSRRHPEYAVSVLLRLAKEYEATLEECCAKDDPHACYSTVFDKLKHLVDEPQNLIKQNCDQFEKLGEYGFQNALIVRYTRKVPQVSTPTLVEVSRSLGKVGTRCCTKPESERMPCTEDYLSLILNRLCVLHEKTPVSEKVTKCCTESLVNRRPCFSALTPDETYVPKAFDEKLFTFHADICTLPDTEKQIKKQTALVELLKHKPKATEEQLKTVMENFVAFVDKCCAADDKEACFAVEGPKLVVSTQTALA
# Chain of Concanavalin-A (Canavalia ensiformis) (P02866 whole entry, looked up): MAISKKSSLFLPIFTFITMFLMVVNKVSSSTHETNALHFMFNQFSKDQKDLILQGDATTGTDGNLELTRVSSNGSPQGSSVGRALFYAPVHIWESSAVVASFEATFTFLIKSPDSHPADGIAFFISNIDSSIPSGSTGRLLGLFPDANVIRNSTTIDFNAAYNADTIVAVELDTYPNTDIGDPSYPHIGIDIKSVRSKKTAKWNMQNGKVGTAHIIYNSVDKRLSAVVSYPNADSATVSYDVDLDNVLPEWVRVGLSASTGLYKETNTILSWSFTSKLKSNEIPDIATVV
# Chain of Focal adhesion kinase 1 (Homo sapiens) (Q05397 whole entry, looked up): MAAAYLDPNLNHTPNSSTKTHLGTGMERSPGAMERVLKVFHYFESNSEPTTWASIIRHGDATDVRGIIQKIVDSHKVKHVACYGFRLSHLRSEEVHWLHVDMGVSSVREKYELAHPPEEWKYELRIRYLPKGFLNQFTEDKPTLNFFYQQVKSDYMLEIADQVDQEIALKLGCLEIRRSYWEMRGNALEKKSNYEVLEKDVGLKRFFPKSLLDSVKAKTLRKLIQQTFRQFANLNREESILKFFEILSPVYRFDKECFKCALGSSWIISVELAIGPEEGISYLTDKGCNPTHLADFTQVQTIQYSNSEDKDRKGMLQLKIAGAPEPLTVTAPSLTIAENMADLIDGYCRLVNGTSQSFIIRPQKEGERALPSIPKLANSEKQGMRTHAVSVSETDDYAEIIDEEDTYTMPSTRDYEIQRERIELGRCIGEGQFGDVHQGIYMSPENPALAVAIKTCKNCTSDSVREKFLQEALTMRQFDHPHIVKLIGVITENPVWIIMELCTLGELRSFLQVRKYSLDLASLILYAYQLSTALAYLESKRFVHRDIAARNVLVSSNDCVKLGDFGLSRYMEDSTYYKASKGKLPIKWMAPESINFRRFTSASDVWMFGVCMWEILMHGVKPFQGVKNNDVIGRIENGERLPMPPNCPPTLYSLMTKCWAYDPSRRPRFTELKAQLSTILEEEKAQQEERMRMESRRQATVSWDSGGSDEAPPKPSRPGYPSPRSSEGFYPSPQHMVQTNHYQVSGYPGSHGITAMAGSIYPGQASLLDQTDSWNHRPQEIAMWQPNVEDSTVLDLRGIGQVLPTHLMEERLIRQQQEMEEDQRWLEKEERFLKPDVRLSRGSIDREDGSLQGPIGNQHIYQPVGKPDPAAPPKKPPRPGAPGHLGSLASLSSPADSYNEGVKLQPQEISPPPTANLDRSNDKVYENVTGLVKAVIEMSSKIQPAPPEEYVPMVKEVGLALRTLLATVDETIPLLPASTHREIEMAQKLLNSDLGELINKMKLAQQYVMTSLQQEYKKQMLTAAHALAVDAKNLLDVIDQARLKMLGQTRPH
# Chain of Fibroblast growth factor 2 (Homo sapiens) (P09038 whole entry, looked up): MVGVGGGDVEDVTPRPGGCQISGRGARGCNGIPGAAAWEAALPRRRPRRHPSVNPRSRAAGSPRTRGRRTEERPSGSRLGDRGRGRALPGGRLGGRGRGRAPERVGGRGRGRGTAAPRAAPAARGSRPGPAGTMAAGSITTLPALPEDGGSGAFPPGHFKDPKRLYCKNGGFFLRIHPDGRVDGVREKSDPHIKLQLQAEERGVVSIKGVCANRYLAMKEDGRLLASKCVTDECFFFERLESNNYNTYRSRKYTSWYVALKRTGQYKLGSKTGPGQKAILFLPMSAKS
Compound,composite z-score (Albumin (Bos taurus)),composite Z-score [1],composite z-score [2],composite z-score [3],composite z-score [4],composite z-score [5],composite z-score [6],composite z-score (Sam68 (KHDRBS1)),composite z-score [7],composite z-score [8],composite z-score [9],composite z-score [10],composite z-score [11],composite z-score [12],composite z-score [13],composite z-score [14],z-score [15],composite z-score (Lefty1),composite z-score [16],z-score [17]
[N-]=[N+]=NCc1ccccc1C[C@]1(C(=O)NCC(O)CO)N=C(c2ccc(OCCCO)cc2)O[C@H]1c1ccccc1 (stereo not given in full),0.922,-0.321 (inactive),0.062,-0.0596,0.698,2.57,0.108,-0.236,-0.911,-0.916,0.375,-0.116,-0.294,-0.231,0.263,-0.476,-0.077,-1.5,0.228,-0.263 (inactive)
COc1ccc([C@H]2C[C@H]3C(Br)=C[C@@H]2C(=O)[C@]32CO2)cc1,-1.13,-0.624 (inactive),-0.176,-0.075,-0.539,-0.442,-0.0737,-0.99,0.736,0.125,0.613,-0.751,0.298,-0.325,0.6,0.194,0.271,0.0745,-0.138,-0.388 (inactive)
[N-]=[N+]=Nc1ccccc1C[C@]1(C(=O)NCC(O)CO)N=C(c2ccc(OCCCO)cc2)O[C@H]1c1ccccc1N=[N+]=[N-] (stereo not given in full),0.376,0.045 (inactive),0.0151,0.0809,0.391,1.69,-0.352,0.431,-0.424,-0.899,1.58,-0.212,0.0567,0.578,-0.332,-0.83,0.0494,-0.435,0.543,-3.26 (inactive)
O=C(NCc1ccccc1)[C@@]1(CCS(=O)(=O)c2ccccc2)N=C(c2ccc(OCCCO)cc2)O[C@H]1c1ccccc1,1.01,0.198 (inactive),0.471,-0.0128,0.615,3.07,0.557,1.29,-0.481,1.16,1.52,1.26,0.54,0.994,1.21,-0.0657,-0.346,0.116,1.1,0.548 (inactive)
CC(C)(C)OC(=O)CC[C@@]1(C(N)=O)N=C(c2ccc(OCCCO)cc2)O[C@@H]1c1ccccc1,0.604,-0.327 (inactive),0.3,0.011,0.758,2.99,0.26,1.3,-0.796,0.722,1.27,1.13,0.754,0.971,0.136,-0.343,-0.655,-0.0503,0.178,-0.637 (inactive)
O=C1OCCC/C=C\[C@H]2OC34C=CCN(Cc5ccccc5)C(=O)[C@H]3N(CCCCCCO)C(=O)[C@@H]4C12 (stereo not given in full),-0.449,0.986 (inactive),-0.262,-0.141,0.893,-0.19,0.468,0.139,-1.24,-1.3,0.727,-0.39,0.0123,-1.98,-1.61,-0.929,1.59,-1.55,-0.513,-1.76 (inactive)
C=C[C@H](COC(C)=O)N(C(=O)OC(C)(C)C)S(=O)(=O)c1ccc(Br)cc1,-0.19,-0.526 (inactive),0.704,0.463,0.162,0.216,0.0842,0.355,0.55,0.193,1.7,0.851,0.461,-0.296,0.867,0.433,0.671,0.65,0.233,-1.57 (inactive)
CN(C)C(=O)[C@@]1(Cc2ccccc2CN=[N+]=[N-])N=C(c2ccc(OCCCO)cc2)O[C@H]1c1ccccc1,0.722,-0.797 (inactive),0.103,0.112,0.277,2.69,0.624,1.28,-0.285,0.749,2.77,1.18,0.995,0.941,0.761,1.34,0.0462,-0.169,0.751,0.27 (inactive)
C=CC[C@@]1(C(=O)N(C)C)N=C(c2ccc(OCCCO)cc2)O[C@@H]1c1ccccc1N=[N+]=[N-],0.757,0.149 (inactive),0.37,0.209,0.588,3.01,1.2,1.3,-0.344,1.18,3.01,1.22,0.489,0.776,1.28,0.26,0.857,0.406,1.33,-9.07 (active)

# Source: PubChem BioAssay
